Test results from the supplement of paper PMC10849652.
Of roughly 7,900 targets only a part is listed; those with a hit were picked by preference. About 0.6% of all pairs of compound and target were hits. Values without a mark were called inactive.

Compound: CC1=C(C=C(C=C1)NC(=O)C2=CC(=CC=C2)C(C)(C)C#N)NC3=CC4=C(C=C3)N=CN(C4=O)C
Experiment: log2 fold change, soluble protein after heating vs DMSO (PISA); higher = thermal stabilisation; K562 cells, 10 uM, 30 min; active = over 0.2 and 3.5 SD of the protein, either way, in both replicates (recomputed)
Procedure, shortened: (§1)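 Soluble protein was defined as the supernatant after 21,000xg for 90 min. It came from K562 cells at 2×10^6 cells/mL given 10 μM compound for 30 min, heated in aliquots for 3 min across 48°C-58°C, pooled, and extracted in PBS with 0.5% NP-40 at 4°C, and was quantified by TMTpro 16plex LC-MS/MS with equalised channel sums. Thermal stability against control samples, from duplicates, is reported as log2 fold change.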

Sequence of UniProt Q14157 (Q14157 whole entry, looked up): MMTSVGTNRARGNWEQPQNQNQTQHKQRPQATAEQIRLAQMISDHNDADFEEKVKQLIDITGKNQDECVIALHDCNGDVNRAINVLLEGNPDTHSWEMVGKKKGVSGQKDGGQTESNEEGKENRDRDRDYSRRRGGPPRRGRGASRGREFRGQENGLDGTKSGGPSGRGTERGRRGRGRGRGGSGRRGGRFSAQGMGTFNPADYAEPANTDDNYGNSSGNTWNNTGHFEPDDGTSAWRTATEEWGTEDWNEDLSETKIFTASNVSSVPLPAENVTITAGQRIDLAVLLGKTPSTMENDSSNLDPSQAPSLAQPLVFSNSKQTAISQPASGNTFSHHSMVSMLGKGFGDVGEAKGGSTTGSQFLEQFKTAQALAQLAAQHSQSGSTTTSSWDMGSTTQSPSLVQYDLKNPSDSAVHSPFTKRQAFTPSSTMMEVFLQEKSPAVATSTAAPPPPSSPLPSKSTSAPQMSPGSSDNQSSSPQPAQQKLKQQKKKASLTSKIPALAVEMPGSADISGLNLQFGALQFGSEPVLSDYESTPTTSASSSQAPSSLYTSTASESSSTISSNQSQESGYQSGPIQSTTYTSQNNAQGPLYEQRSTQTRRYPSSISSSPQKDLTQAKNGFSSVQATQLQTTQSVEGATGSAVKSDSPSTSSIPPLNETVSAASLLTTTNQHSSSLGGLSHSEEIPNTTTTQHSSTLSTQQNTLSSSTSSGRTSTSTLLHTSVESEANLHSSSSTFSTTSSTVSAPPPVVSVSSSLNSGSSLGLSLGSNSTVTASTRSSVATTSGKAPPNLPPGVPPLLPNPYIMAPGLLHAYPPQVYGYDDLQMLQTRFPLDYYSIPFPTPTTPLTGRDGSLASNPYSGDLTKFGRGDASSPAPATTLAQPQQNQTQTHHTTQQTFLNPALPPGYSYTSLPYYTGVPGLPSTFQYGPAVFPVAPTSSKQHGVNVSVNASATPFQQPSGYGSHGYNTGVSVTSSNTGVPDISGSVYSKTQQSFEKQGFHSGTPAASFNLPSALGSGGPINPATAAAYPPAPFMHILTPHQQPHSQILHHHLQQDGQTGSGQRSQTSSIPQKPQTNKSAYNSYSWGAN
Sequence of UniProt Q9Y4E8 (Q9Y4E8 whole entry, looked up): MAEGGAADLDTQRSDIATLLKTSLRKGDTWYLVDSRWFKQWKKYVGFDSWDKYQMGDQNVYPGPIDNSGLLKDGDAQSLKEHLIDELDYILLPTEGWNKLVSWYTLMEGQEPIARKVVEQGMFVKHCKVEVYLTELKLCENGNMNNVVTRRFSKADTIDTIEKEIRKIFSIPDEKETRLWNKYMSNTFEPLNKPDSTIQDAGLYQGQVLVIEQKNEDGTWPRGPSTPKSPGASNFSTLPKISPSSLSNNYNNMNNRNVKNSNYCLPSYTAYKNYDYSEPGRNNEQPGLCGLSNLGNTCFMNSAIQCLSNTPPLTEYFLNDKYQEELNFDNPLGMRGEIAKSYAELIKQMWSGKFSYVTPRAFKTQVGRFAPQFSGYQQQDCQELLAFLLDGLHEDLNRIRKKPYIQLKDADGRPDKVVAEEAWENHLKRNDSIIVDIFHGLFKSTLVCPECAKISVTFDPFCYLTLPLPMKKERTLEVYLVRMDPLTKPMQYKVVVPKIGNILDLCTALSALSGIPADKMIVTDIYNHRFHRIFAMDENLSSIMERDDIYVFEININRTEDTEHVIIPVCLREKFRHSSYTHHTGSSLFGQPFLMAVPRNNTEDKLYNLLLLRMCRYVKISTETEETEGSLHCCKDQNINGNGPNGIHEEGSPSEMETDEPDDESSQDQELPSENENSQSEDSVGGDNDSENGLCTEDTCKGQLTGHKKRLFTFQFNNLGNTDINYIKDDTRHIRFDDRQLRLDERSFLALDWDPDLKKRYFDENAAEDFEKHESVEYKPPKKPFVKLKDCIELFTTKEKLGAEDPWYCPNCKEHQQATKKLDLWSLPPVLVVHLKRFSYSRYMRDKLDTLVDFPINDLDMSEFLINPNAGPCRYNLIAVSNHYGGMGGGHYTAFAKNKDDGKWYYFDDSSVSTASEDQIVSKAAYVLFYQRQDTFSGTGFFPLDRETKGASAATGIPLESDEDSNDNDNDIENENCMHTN
Sequence of UniProt Q9NQW7 (Q9NQW7 whole entry, looked up): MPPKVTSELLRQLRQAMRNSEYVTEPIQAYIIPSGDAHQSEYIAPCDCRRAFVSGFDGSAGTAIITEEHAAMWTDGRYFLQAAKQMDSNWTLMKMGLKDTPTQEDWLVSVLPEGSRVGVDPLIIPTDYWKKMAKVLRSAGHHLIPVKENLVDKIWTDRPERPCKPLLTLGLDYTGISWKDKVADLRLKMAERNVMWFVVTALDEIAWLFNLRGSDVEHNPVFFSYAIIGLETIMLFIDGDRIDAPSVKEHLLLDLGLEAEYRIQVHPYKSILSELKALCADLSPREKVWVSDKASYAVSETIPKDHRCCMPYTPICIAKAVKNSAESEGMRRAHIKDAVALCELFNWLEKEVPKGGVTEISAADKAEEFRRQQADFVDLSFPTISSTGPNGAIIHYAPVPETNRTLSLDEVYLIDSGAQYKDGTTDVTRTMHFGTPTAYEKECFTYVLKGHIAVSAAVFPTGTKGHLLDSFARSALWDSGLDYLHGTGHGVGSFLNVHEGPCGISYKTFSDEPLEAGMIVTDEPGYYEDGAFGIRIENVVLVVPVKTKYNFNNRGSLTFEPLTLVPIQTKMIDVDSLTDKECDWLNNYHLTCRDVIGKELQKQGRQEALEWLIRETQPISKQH
Sequence of UniProt O94967 (O94967 whole entry, looked up): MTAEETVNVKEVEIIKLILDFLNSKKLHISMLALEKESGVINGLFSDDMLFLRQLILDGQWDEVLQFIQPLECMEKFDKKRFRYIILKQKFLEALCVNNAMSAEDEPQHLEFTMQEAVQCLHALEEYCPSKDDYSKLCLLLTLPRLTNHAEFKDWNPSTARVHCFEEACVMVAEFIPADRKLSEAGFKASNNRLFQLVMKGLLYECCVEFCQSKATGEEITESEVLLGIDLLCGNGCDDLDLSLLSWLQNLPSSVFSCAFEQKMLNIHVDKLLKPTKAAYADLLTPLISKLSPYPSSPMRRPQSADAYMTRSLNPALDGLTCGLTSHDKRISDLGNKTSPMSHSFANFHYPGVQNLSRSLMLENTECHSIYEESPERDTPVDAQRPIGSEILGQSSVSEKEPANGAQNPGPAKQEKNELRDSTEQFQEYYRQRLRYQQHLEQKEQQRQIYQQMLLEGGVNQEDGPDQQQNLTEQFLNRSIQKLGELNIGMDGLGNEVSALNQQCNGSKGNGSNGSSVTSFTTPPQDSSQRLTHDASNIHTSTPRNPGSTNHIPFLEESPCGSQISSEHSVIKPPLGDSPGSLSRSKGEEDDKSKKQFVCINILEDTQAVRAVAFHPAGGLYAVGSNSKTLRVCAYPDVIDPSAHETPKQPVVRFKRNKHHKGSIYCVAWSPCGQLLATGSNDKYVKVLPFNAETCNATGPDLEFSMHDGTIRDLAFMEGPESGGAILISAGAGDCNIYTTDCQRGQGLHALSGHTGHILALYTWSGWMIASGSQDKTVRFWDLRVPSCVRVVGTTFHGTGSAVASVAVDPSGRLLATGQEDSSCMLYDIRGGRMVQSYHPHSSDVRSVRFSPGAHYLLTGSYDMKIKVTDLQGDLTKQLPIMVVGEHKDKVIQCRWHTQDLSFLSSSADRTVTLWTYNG
Sequence of UniProt Q9HAD4 (Q9HAD4 whole entry, looked up): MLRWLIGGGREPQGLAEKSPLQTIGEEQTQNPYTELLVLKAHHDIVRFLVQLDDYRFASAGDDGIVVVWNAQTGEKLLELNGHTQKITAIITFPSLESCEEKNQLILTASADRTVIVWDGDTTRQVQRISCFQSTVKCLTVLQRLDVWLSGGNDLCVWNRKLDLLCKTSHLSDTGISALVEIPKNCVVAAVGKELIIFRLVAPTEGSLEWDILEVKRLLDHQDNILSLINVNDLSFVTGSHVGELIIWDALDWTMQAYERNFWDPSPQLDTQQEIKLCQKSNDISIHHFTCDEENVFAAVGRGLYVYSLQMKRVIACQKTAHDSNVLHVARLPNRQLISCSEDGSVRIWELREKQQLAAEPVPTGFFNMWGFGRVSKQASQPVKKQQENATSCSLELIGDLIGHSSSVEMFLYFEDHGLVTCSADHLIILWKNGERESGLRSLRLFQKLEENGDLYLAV
Sequence of UniProt Q01081 (Q01081 whole entry, looked up): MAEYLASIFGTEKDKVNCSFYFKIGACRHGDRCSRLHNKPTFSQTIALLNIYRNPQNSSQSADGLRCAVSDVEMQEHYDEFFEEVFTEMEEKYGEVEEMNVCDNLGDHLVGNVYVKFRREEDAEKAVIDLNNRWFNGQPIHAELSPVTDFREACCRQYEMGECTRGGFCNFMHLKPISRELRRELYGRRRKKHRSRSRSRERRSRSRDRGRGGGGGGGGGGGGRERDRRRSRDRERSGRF
Sequence of UniProt Q8N4H5 (Q8N4H5 whole entry, looked up): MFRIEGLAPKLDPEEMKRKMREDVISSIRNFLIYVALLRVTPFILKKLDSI
Sequence of UniProt P26368 (P26368 whole entry, looked up): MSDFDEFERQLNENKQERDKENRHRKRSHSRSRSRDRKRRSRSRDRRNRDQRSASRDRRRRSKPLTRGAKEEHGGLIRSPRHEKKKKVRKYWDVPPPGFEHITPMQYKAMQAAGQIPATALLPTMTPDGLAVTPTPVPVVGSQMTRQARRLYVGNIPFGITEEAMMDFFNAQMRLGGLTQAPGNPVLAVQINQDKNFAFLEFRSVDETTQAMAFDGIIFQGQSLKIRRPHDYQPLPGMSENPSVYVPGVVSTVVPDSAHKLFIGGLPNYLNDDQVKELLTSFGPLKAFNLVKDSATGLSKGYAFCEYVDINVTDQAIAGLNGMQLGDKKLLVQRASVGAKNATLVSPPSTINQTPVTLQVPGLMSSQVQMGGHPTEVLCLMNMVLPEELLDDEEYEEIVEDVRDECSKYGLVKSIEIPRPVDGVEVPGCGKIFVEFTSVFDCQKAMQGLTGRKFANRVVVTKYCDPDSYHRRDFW
Sequence of UniProt Q99757 (Q99757 whole entry, looked up): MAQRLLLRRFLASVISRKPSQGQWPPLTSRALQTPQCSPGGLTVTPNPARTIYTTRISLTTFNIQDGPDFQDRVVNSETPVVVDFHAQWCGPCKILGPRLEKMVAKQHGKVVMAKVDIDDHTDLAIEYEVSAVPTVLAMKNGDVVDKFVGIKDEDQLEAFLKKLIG

WDHD1 (UniProt O75717) and TOMM5 isoform 2 (UniProt Q8N4H5) are within 0.2 log units of each other in log2 fold change: 0.057 for the first, -0.009 for the second.

WDR41 (UniProt Q9HAD4) and XPO5 (UniProt Q9HAV4) are within 0.2 log units of each other in log2 fold change: 0.044 for the first, 0.031 for the second.

VARS2, A0A0G2JL52 and WNK1 isoform 7 (UniProt Q9H4A3) are within 0.2 log units of each other in log2 fold change: -0.003 for the first, -0.047 for the second.

TRIM28 (UniProt Q13263) and WRB (UniProt O00258) are within 0.2 log units of each other in log2 fold change: 0.013 for the first, -0.046 for the second.

UBR2 (UniProt Q8IWV8) and UBE2S (UniProt Q16763) are within 0.2 log units of each other in log2 fold change: 0.079 for the first, 0.024 for the second.

VPS13B (UniProt Q7Z7G8) and TRMT10C (UniProt Q7L0Y3) are within 0.2 log units of each other in log2 fold change: 0.02 for the first, 0.013 for the second.

XPNPEP3 (UniProt Q9NQH7) and TMEM189-UBE2V1 (UniProt I3L0A0) are within 0.2 log units of each other in log2 fold change: -0.045 for the first, -0.067 for the second.

USP15 (UniProt Q9Y4E8) and VWA8 (UniProt A3KMH1) are within 0.2 log units of each other in log2 fold change: 0.025 for the first, -0.07 for the second.

TUBAL3 (UniProt A6NHL2) and XPO1 (UniProt O14980) are within 0.2 log units of each other in log2 fold change: 0.152 for the first, 0.072 for the second.

U2AF2 (UniProt P26368) and WDR47 (UniProt O94967) are within 0.2 log units of each other in log2 fold change: -0.076 for the first, -0.031 for the second.

U2AF1 isoform 2 (UniProt Q01081) and XPNPEP1 isoform 3 (UniProt Q9NQW7) are within 0.2 log units of each other in log2 fold change: -0.011 for the first, 0.014 for the second.

UBA1 (UniProt P22314) and WDR4 (UniProt P57081) are within 0.2 log units of each other in log2 fold change: 0.039 for the first, -0.112 for the second.

VPS35L (UniProt Q7Z3J2) and UBA6 are within 0.2 log units of each other in log2 fold change: 0.024 for the first, 0.086 for the second.

UQCR10 (UniProt Q9UDW1) and TRAPPC11 (UniProt Q7Z392) are within 0.2 log units of each other in log2 fold change: 0.103 for the first, 0.098 for the second.

TXN2 (UniProt Q99757) and UBAP2L isoform 1 (UniProt Q14157) are within 0.2 log units of each other in log2 fold change: -0.05 for the first, -0.057 for the second.

TMEM208 (UniProt Q9BTX3) and UBAP2L isoform 5 (UniProt Q14157) are within 0.2 log units of each other in log2 fold change: -0.093 for the first, -0.014 for the second.

TXNIP (UniProt Q9H3M7) and VRK2 (UniProt Q86Y07) are within 0.2 log units of each other in log2 fold change: -0.04 for the first, -0.072 for the second.

WDR61 (UniProt Q9GZS3) and USP48 isoform 8 (UniProt Q86UV5) are within 0.2 log units of each other in log2 fold change: -0.026 for the first, 0.128 for the second.

Compound: CC1=C(C=C(C=C1)NC(=O)C2=CC(=CC=C2)N(C)C)NC(=O)C3=CC=C(C=C3)O
Experiment: as above
Procedure, shortened: as §1

Compared with WDHD1 (UniProt O75717), TOMM5 isoform 2 (UniProt Q8N4H5) is higher in log2 fold change: -0.043 for the first, 0.367 for the second.

WDR41 (UniProt Q9HAD4) and XPO5 (UniProt Q9HAV4) are within 0.2 log units of each other in log2 fold change: 0 for the first, -0.039 for the second.

First: VARS2, A0A0G2JL52
Second: WNK1 isoform 7 (UniProt Q9H4A3)
The log2 fold change of the first is lower: 0.005 for the first, 0.426 for the second.

TRIM28 (UniProt Q13263) and WRB (UniProt O00258) are within 0.2 log units of each other in log2 fold change: -0.049 for the first, -0.11 for the second.

UBR2 (UniProt Q8IWV8) and UBE2S (UniProt Q16763) are within 0.2 log units of each other in log2 fold change: -0.08 for the first, -0.015 for the second.

VPS13B (UniProt Q7Z7G8) and TRMT10C (UniProt Q7L0Y3) are within 0.2 log units of each other in log2 fold change: -0.028 for the first, -0.051 for the second.

XPNPEP3 (UniProt Q9NQH7) and TMEM189-UBE2V1 (UniProt I3L0A0) are within 0.2 log units of each other in log2 fold change: 0.024 for the first, 0.017 for the second.

USP15 (UniProt Q9Y4E8) and VWA8 (UniProt A3KMH1) are within 0.2 log units of each other in log2 fold change: -0.044 for the first, 0.042 for the second.

TUBAL3 (UniProt A6NHL2) and XPO1 (UniProt O14980) are within 0.2 log units of each other in log2 fold change: -0.062 for the first, -0.063 for the second.

U2AF2 (UniProt P26368) and WDR47 (UniProt O94967) are within 0.2 log units of each other in log2 fold change: 0.005 for the first, -0.031 for the second.

U2AF1 isoform 2 (UniProt Q01081) and XPNPEP1 isoform 3 (UniProt Q9NQW7) are within 0.2 log units of each other in log2 fold change: -0.078 for the first, -0.024 for the second.

UBA1 (UniProt P22314) and WDR4 (UniProt P57081) are within 0.2 log units of each other in log2 fold change: -0.054 for the first, -0.055 for the second.

VPS35L (UniProt Q7Z3J2) and UBA6 are within 0.2 log units of each other in log2 fold change: -0.031 for the first, -0.044 for the second.

UQCR10 (UniProt Q9UDW1) and TRAPPC11 (UniProt Q7Z392) are within 0.2 log units of each other in log2 fold change: -0.086 for the first, 0.01 for the second.

TXN2 (UniProt Q99757) and UBAP2L isoform 1 (UniProt Q14157) are within 0.2 log units of each other in log2 fold change: -0.018 for the first, 0.035 for the second.

TMEM208 (UniProt Q9BTX3) and UBAP2L isoform 5 (UniProt Q14157) are within 0.2 log units of each other in log2 fold change: 0.005 for the first, 0.036 for the second.

TXNIP (UniProt Q9H3M7) and VRK2 (UniProt Q86Y07) are within 0.2 log units of each other in log2 fold change: 0.003 for the first, -0.05 for the second.

WDR61 (UniProt Q9GZS3) and USP48 isoform 8 (UniProt Q86UV5) are within 0.2 log units of each other in log2 fold change: 0.024 for the first, -0.094 for the second.
